Results taken from PubChem BioAssay (NCATS).
Results filed as inconclusive are left out. Values without a mark were called inactive. Active and inactive are the calls of the source. Calls follow the shape of the dose curve; as a rule, active = well fitted cell-killing curve with a large enough effect; inconclusive = small, poorly fitted or top-dose-only effect, or effect the other way; inactive = no such curve, though single readings can be large or run the other way.

assay: qHTS of pediatric cancer cell lines to identify multiple opportunities for drug repurposing: Confirmatory screen for RD cells (AID 1347124); settings: RD rhabdomyosarcoma cell viability; series mostly up to 45.9 µM; activity change, negative = cytotoxic: at the top concentration;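 also: cells exposed to compound for 48 h before viability readout; nearly all actives have a fitted effect of over 65% in size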
In short: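 Viability after 48 h compound treatment at 37C, 500-1,000 cells/well, read as ATP luminescence with CellTiter-Glo. Primary screens used 11-point (MIPE, 0.78 nM-46 µM) or 8-point (NPC, 0.59 nM-46 µM) final concentrations; follow-up screens used 11-point dilutions.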
% is scaled to controls: 0 for no effect and ±100 for the full control effect; potency is read from the fitted curve at half-maximal effect.

Row | Structure (SMILES) | Potency | activity change, negative = cytotoxic [%]
1 | COc1cccc2c1C(=O)c1c(O)c3c(c(O)c1C2=O)C[C@@](O)(C(C)=O)C[C@H]3O[C@H]1C[C@H](N)[C@H](O)[C@H](C)O1 | 2610 nM (active) | –
2 | CC(C)N1[N]C(=C2C=c3cc(O)ccc3=N2)c2c(N)ncnc21 | 11700 nM (active) | –
3 | Oc1cc(-c2nc(-c3ccccc3)[nH]c2-c2ccncc2)ccc1Cl | 16500 nM (active) | –
4 | Oc1ccc(-c2ccc(-c3cc(Nc4cccc(CNC5CC5)c4)n[nH]3)cc2)c(O)c1 | 5220 nM (active) | –
5 | Nc1ncn([C@@H]2O[C@H](CO)[C@@H](O)[C@@H]2O)c(=O)n1 | 20800 nM (active) | –
6 | COC[C@H](NC(=O)c1cnc(C)s1)C(=O)N[C@@H](COC)C(=O)N[C@@H](Cc1ccccc1)C(=O)[C@@]1(C)CO1 | 82.7 nM (active) | –
7 | COc1cc([C@@H]2c3cc4c(cc3[C@H](O)[C@H]3COC(=O)[C@@H]23)OCO4)cc(OC)c1OC | 928 nM (active) | –
8 | CC(=O)NCC(=O)N1[C@H]2CC[C@H]1c1cc(Nc3ncc(C(F)(F)F)c(NC4CCC4)n3)ccc12 | 13100 nM (active) | –
9 | CC[C@@]1([C@@H]2O[C@@H]([C@H]3O[C@@](O)(CO)[C@H](C)C[C@H]3C)C[C@H]2C)CC[C@H]([C@]2(C)CC[C@]3(C[C@H](O)[C@@H](C)[C@@H]([C@@H](C)[C@@H](OC)[C@H](C)C(=O)O)O3)O2)O1 | 2290 nM (active) | –
10 | N#CNC(=NCCCCCCOc1ccc(Cl)cc1)Nc1ccncc1 | 36.9 nM (active) | –
11 | COC(=O)[C@@H]1[C@H]2C[C@@H]3c4[nH]c5ccccc5c4CCN3C[C@@H]2CC[C@@H]1O | – | 9.93
12 | COc1ccc(S(=O)(=O)Nc2cccnc2Nc2ccc(O)cc2)cc1 | 928 nM (active) | –
13 | C=C1C(=CC=C2CCC[C@]3(C)[C@@H]([C@H](C)CCCC(C)(C)O)CC[C@@H]23)C[C@@H](O)C[C@@H]1O | – | 10.9
14 | CN[C@H]1[C@@H](O)[C@@H]2O[C@@H]3O[C@H](C)CC(=O)[C@]3(O)O[C@@H]2[C@@H](NC)[C@H]1O | – | 15
15 | O=C1NC(=O)C(=Cc2ccc3nccc(-c4ccncc4)c3c2)S1 | 7370 nM (active) | –
16 | O=S(=O)(O)CCSSCCS(=O)(=O)O | – | 10.4

Row | Structure (SMILES) | Potency | activity change, negative = cytotoxic [%]
17 | C=CC(=O)Nc1ccc2ncnc(Nc3ccc(OCc4cccc(F)c4)c(Cl)c3)c2c1 | 1470 nM (active) | –
18 | COc1ccc(C=Cc2cc(OC)c(OC)c(OC)c2)cc1NC(=O)[C@H](N)CO | 131 nM (active) | –
19 | CCc1cc(C(C)=NOCc2ccc(C3CCCCC3)c(C(F)(F)F)c2)ccc1CN1CC(C(=O)O)C1 | – | -15.3
20 | COc1ccc(Nc2cc(-c3cnc(N)nc3)nc(N3CCOCC3)n2)cn1 | 2610 nM (active) | –
21 | CCN(CC)CCNC(=O)c1c(C)[nH]c(C=C2C(=O)Nc3ccc(F)cc32)c1C | 15100 nM (active) | –
22 | CN(C)c1ccc(C(=O)NCCCCCCC(=O)NO)cc1 | 2330 nM (active) | –
23 | COc1ccc(C(C)=O)c(O)c1 | – | 7.32
24 | C[C@@]12C(=O)OC(=O)[C@@]1(C)C1CCC2O1 | 4140 nM (active) | –
25 | CC(C)C[C@H](NC(=O)[C@@H](NC(=O)c1cccc(-c2ccccc2)n1)[C@@H](C)O)B(O)O | 52.2 nM (active) | –
26 | CCCCC(=O)O[C@]1(C(=O)CO)[C@@H](C)C[C@H]2[C@@H]3CCC4=CC(=O)C=C[C@]4(C)[C@@]3(F)[C@@H](O)C[C@@]21C | – | -2.48
27 | CCC(C=C[C@@H]1OC(=O)C=C[C@H]1C)=C[C@H](C)CC=CC(C)=C[C@@H](C)C(=O)[C@@H](C)[C@H](O)[C@@H](C)CC(C)=CC(=O)O | 12.8 nM (active) | –
28 | COc1cccc2c1C(=O)c1c(O)c3c(c(O)c1C2=O)C[C@@](O)(C(=O)CO)C[C@H]3O[C@H]1C[C@H](N)[C@H](O)[C@H](C)O1 | 5220 nM (active) | –
29 | Cc1ncc(-c2ccnc(Nc3ccc(S(C)(=O)=O)cc3)n2)n1C(C)C | 5220 nM (active) | –
30 | COc1cccc2c1C(=O)c1c(O)c3c(c(O)c1C2=O)C[C@@](O)(C(=O)CO)C[C@@H]3O[C@H]1C[C@H](N)[C@@H](O)[C@H](C)O1 | 3290 nM (active) | –
31 | CC(C)C[C@H](NC(=O)CNC(=O)c1cc(Cl)ccc1Cl)B1OC(=O)CC(CC(=O)O)(C(=O)O)O1 (some centres not stated) | 414 nM (active) | –
32 | Cc1[nH]c(C=C2C(=O)Nc3ccccc32)c(C)c1CCC(=O)O | – | 12.1
